# Compound activity as filed in PubChem BioAssay.
# Rows were chosen to be rich in hits. Some 7.5% of all compounds tested hit in one or more screens of this group.
# FLuc modulator = firefly luciferase modulation, counter-screen for miR-21 project; Potency, µM (series often up to 57.5 µM), most hits filed as inhibitors; P08659; purified FLuc, Km substrates, luminescence inhibition; 360,000 compounds, 6.9% hits; also: nearly all actives have a fitted effect of over 55% in size
# Target sequence (P08659 whole entry, looked up): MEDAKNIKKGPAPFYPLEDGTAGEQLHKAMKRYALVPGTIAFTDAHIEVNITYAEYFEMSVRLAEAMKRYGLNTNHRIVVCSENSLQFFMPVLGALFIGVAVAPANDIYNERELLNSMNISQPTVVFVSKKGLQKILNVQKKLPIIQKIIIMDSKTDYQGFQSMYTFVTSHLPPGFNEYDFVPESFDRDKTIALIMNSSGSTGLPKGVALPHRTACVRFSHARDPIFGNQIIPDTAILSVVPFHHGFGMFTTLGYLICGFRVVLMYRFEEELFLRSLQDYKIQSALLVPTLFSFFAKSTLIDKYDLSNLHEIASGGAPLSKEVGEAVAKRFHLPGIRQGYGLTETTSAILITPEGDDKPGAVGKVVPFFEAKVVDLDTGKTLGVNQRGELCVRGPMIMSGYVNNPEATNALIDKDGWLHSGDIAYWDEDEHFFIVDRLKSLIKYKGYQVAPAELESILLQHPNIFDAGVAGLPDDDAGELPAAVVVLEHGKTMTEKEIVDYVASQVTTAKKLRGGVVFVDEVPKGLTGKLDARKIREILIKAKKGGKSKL
#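 Purified P. pyralis luciferase, 10 nM final, with Km-level 10 uM D-luciferin and 10 uM ATP in 50 mM Tris acetate pH 7.5, 10 mM Mg acetate, 0.01% Tween-20, 0.05% BSA; 6-point qHTS titration about 60 µM downward; luminescence read.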
# ELG1 genotoxic = genotoxicity induction in ELG1-luciferase HEK293T cells; Potency, µM (titrated, usually from 46 µM), actives largely listed as activators; HEK293T ELG1-luciferase reporter, luminescence, 16 h; 330,000 compounds, 1.3% hits; also: nearly all actives have a fitted effect of over 60% in size
#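 Quantitative HTS format in 1536-well plates. HEK293T ELG1-luciferase reporter cells receive test compound and are incubated 16 hr at 37 °C, 5% CO2; ONE-Glo added, 30 min room temperature, then luminescence read.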
# SMN2 splice enh = increases expression of the SMN2 splice variant; HEK293 SMN2-luciferase splicing reporter, luminescence, 30-36 h; Potency, µM (series often up to 46.1 µM), most hits filed as activators; 210,000 compounds, 2.8% hits; also: nearly all actives have a fitted effect of over 55% in size
#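 HEK293 cells carry an SMN2 minigene-luciferase reporter in which exon 7 inclusion puts luciferase in frame. Cells were seeded at 2000 cells/well, attached for 10-12 hours, then exposed to compounds for 30-36 hours at 37C before ONE-Glo luminescence.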
# Rab9 prom act = activates the Rab9 promoter; Huh7 Rab9 promoter-luciferase reporter, luminescence, 24 h; Potency, µM (highest dose often 9.22 µM), most hits filed as activators; 320,000 compounds, 2.8% hits; also: nearly all actives have a fitted effect of over 60% in size
#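 Luminescence read-out: Huh7 cells stably expressing Rab9-luciferase, treated 24 h with compound at 37 °C, then lysed with luciferase reagent for 10 min at ambient before reading.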
# NPC1 prom act = activators of NPC1 promoter; Huh7 NPC1 promoter luciferase reporter, 24 h; Potency, µM (doses to about 9.22 µM), usual class: activators; 320,000 compounds, 2.4% hits; AID 485313; also: nearly all actives have a fitted effect of over 60% in size
#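 Stable NPC1-promoter luciferase Huh7 line; cpd (DMSO) 24 h, 37 °C, 5% CO2; Amplite luciferase reagent 10 min RT; luminescence readout. qHTS format.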
# Numbers stand for hits; 0 = inactive; ? = inconclusive; - = no result shown; [ ] = another dose, or the depositor's remark. Calls follow the shape of the dose curve; as a rule, active = well fitted curve in the direction sought with a large enough effect; inconclusive = small, poorly fitted or top-dose-only effect, or another doubt; inactive = no such curve, though single readings can be large; an effect the other way counts as inactive or inconclusive.
SMILES,FLuc modulator,ELG1 genotoxic,SMN2 splice enh,Rab9 prom act,NPC1 prom act
C/C(=N\NC(=O)c1ccco1)c1ccc(NC(=O)c2ccccc2)cc1,?,0,?,?,?
O=C(O)c1ccccc1Nc1ccc([N+](=O)[O-])cc1,?,0,7.1µM,?,0
CCOC(=O)C1(C)NC(c2ccco2)C2C(=O)N(C)C(=O)C21 (configuration not stated),0,0,-,0,0
O=C(N/N=C/c1c[nH]c2ccccc12)c1ccccc1,13.5µM,?,-,?,?
Cc1ccc(/C(O)=C/c2nc3cc(C)ccc3oc2=O)cc1,12µM,0,-,0,0
Cc1ccc(C)c(S(=O)(=O)/N=C2\C=C(NS(=O)(=O)c3ccccc3)C(=O)c3ccccc32)c1,?,0,-,0,0
CCOc1ccc(C(=O)OCc2cc(=O)n3nc(C4CC4)sc3n2)cc1,0,-,-,-,-
Cc1ccc(NC(=O)c2onc(C)c2Cl)cc1,13µM,16µM,14µM,?,0
Cc1ccc(C(=O)NC(=S)NNC(=O)c2ccccc2O)cc1,?,0,-,0,0
Cc1ccc(-n2c(C)cc(/C=C3\NC(=O)NC3=O)c2C)c(C)c1,8.5µM,0,0,0,0
Cc1ccc(C(=O)COC(=O)CCN2C(=O)C3C4C=CC(C5CC45)C3C2=O)cc1 (configuration not stated),?,0,-,0,0
COc1cccc([C@@H]2Oc3ccc(OC)cc3C[C@H]2OC(=O)NCc2ccco2)c1,-,-,0,-,-
Cc1ccc(-c2cc(C(=O)NCCCN3CCOCC3)c3ccccc3n2)cc1C,12µM,0,-,0,0
COc1cccc(C(=O)/C=C/c2ccc(OCC#N)c(OC)c2)c1,?,0,0[1.84 µM],0,0
COc1ccccc1OC(=O)CCN1c2ccccc2Sc2ccccc21,0,0,0,0,0
Cc1ccc(N=Cc2sc(O)c3ccccc23)cc1,1.1µM,?,4.5µM,1.3µM,2µM
Clc1ccc(CSc2cc3c(nn2)-c2ccccc2CC3)cc1,12µM,0,0,0,?
CCOc1ccc2nc(NC(=O)Cc3cccs3)sc2c1,12µM,?,?,?,?
Cc1ccsc1/C=N/n1c(-c2ccccn2)n[nH]c1=S,0,0,0,0,0
O=C(NC(=S)Nc1ccccc1Br)C1CCCC1,19µM,?,-,0,?
COc1ccc(C(=O)c2oc3ccccc3c2N)cc1,11µM,9.2µM,13µM,?,3.5µM
Cc1csc2c(N3CCN(C(=O)c4ccc(C(C)(C)C)cc4)CC3)ncnc12,27µM,0,-,0,0
CC1CCN(c2oc(-c3ccc(F)cc3)nc2C#N)CC1,?,0,-,0[1.84 µM],0
O=C(CSc1ccc2c(c1)OCCO2)NC(=O)Cc1ccccc1,0,0,0,0,0
O=C1/C(=C/c2ccco2)SC(=S)N1CC1CCCO1 (configuration not stated),17µM,0,-,0,0
SMILES,FLuc modulator,ELG1 genotoxic,SMN2 splice enh,Rab9 prom act,NPC1 prom act
Cc1ccc(-c2cc(C(=O)Nc3ccccc3C)c3ccccc3n2)o1,8.5µM,0,0,0,0
COc1ccc(-c2c(C)nc3c(-c4ccc(F)cc4)cnn3c2N)cc1,0.85µM,?,-,0.45µM,0.5µM
CCOC(=O)COn1c(-n2nc(C)cc2C)nc2ccccc2c1=O,0,0,-,0,0
Cn1cccc1C(=O)N1CCC[C@@]2(CCN(C(=O)Nc3cccc(C#N)c3)C2)C1,-,-,0,-,-
O=C(Nc1scc(-c2ccccc2)c1C(=O)O)c1ccc(F)cc1,12µM,0,-,?,0
C(=N\Nc1ccccn1)/c1ccc2c(c1)OCCO2,1.69µM,2.06µM,2.51µM,0.562µM,1.26µM
CC(C)C(=O)Nc1c2c(nn1-c1ccc(F)cc1)CS(=O)(=O)C2,0,0,-,0,0
O=C(CSc1nnc(-c2ccccc2F)o1)N1CCNC1=O,13.5µM,?,-,3.16µM,2.51µM
COc1ccc(NC(=O)O/N=C/c2ccncc2)cc1,?,0,0,0,0
COc1ccccc1/C=C/C=C1\Oc2c(ccc(O)c2CN(C)C)C1=O,3µM,0,-,0,0
Cc1occc1C(=O)Nc1ccc2c(c1)OCCO2,8.5µM,?,?,1.3µM,3.2µM
CCOC(=O)C1CCN(c2ncnc3c2cnn3-c2ccc(OC)cc2)CC1,?,0,0,0,0
COC(=O)c1ccc(NC(=O)Nc2ccc(F)cc2F)cc1,7.6µM,?,20µM,3.5µM,?
CCCCC(=O)NCCc1c(Cc2ccccc2)[nH]c2ccccc12,-,-,0,-,-
COc1ccc(N(CC(=O)Nc2ccccc2OC)S(=O)(=O)c2ccc(NC(C)=O)cc2)cc1,0,0,-,0,0
O=[N+]([O-])c1cccc2ccc(/C=C/c3ccc(Cl)cc3)nc12,?,0,-,?,?
COCc1cc(=O)n2c(-c3ccc(C)cc3)n[nH]c2n1,9.5µM,0,?,0,0
N#Cc1c(-n2ncnc2-c2ccccc2C(F)(F)F)sc2c1CCCCC2,0.24µM,-,0,-,-
O=C1c2ccccc2C(=O)N1CCOc1cccc(Br)c1,11µM,?,-,?,0
CC(C)[C@H](NC(=O)C1CCCC1)c1nc2ccccc2[nH]1,0,0,0,0,0
COc1ccc(-c2cc(-c3c(O)c(OC)c4occc4c3OC)[nH]n2)cc1,17µM,0,0,0,0
Nc1cc(C(=O)O)c(O)c(S(=O)(=O)O)c1,-,-,0,-,-
O=C(Nc1ccc(Cl)cn1)c1cccnc1,0,0,?,0,0
CC(=O)N1CC=CC1(CC(C)C)C(=O)NCc1ccc(C)o1 (configuration not stated),-,-,0,-,-
COC(=O)C(Cc1ccc(O)cc1)NC(=O)C(C)NC(=O)c1ccc(C(C)(C)C)cc1 (configuration not stated),?,0,-,0,0
SMILES,FLuc modulator,ELG1 genotoxic,SMN2 splice enh,Rab9 prom act,NPC1 prom act
Cc1ccc(-n2ncc3c(Nc4cccc(C)c4C)ncnc32)cc1,8.5µM,-,-,-,-
COc1ccc(-c2ccc(SCC(=O)c3ccc(F)cc3)nn2)cc1OC,13µM,0,0,0,0
CCn1c(SCC(N)=O)nnc1C(C)C,0,0,0,0,0
Cc1c(N=C2C=C(Br)C(=O)C(Br)=C2)c(=O)n(-c2ccccc2)n1C,15µM,0,0,0,0
CN(C)C(=O)c1sccc1Oc1ccc(F)cc1[N+](=O)[O-],0,0,0,0,0
O=C(Cc1c(F)cccc1Cl)Nc1ccncc1,0,0,0,0,0
CCOC(=O)c1ccc(NC(=S)N(CCN(C)C)Cc2cccs2)cc1,0,0,3.5µM,0,0
COc1cc(N/N=C/c2ccccc2O)ncn1,15µM,23µM,?,?,?
Cc1cc(Br)ccc1OCC(=O)NNC(=O)c1cnccn1,17µM,0,0,0,0
CC(C)Oc1ccc(CC2CCC(=O)N(C)C2=O)cc1 (configuration not stated),0,0,0,0,0
C/C=C/c1ccc(O)c(OC)c1,0,0,0,0,0
CC1CC(C)(C)Nc2ccc(OC(=O)c3ccco3)cc21 (configuration not stated),6.7µM,0,-,?,0
